Structures are written as SMILES. Records with an inconclusive call do not appear. Where a call stands in place of a potency, no number is given. Active and inactive are the calls of the source. Calls follow the shape of the dose curve; as a rule, active = well fitted cell-killing curve with a large enough effect; inconclusive = small, poorly fitted or top-dose-only effect, or effect the other way; inactive = flat fitted curve, though single readings scatter.
Potency is read from the fitted curve at half-maximal effect.

The subject of this experiment is HeLa. Description: Primary qHTS to identify gynecologic anti-cancer compounds using libraries of approved drugs and bioactive compounds (AID 1345084). Also: nearly all actives have a fitted effect of over 55% in size. To be noted: Gynecologic cancer cell panel viability, ATPlite luminescence, 48 h; series mostly up to 57.5 µM. The source says:
National Center for Advancing Translational Sciences [NCATS] Assay Overview: Chemotherapeutic drug responses vary from cancer to cancer and from patient to patient. These variations could be caused by a number of factors including patient genomic background, tumor mutations, tumor heterogeneity, and aspects of drug treatment. Chemotherapeutic drug resistance is also a common issue and can lead to ineffective treatment and patient death. Here we have profiled the cell killing effects of thousands of compounds to characterize the responses in three gynecological cancers, identify cancer-selective compounds, and understand the diversity of responses to these compounds from pan-cancer suppressors to single cell line selective compounds. In this assay, we screened a 7,914 compound drug library that included approved drug and bioactive compounds in six ovarian, three cervical, and […] placental cancer cell lines using the ATPlite assay for cell viability. […] The cervical cancer cell lines included HeLa, Ca Ski, and C-33 A. The placental cancer cell lines included JEG-3. HEK 293T cells were used as the control cell line to determine the selectivity index. ATPlite is a luminescence based assay reliant on the conversion of a luciferase substrate to light in the presence of ATP. As a cytotoxic compound will suppress growth and decrease the number of cells, the concentration of ATP will decrease, and less light signal will be detected in the well.
Assay Protocol Summary: 1,000 cells in 4 uL of media were dispensed into white, solid bottom 1536-well plates using a Multidrop Combi (Thermo Scientific). The Assay plates were incubated for 16 hours at 37 C with 5% CO2 in assay plates, followed by the addition of 23 nL of DMSO or drug dissolved in DMSO. Each compound was assayed in five concentrations (0.092, 0.46, 2.3, 11.5, and 57.5 uM), using the automated Wako 1536 Pin Tool workstation and incubated at 37 C with 5% CO2 48 hours. 4 uL of ATPlite, the ATP monitoring reagent, was then added to the each well of the assay plates using the Multidrop Combi reagent dispenser followed by incubation for 15 minutes at room temperature. The resulting luminescence was measured using the ViewLux plate reader.
(Quantitative high-throughput screening tests each substance at several concentrations.)
As to `Cn1c(=O)c2c(ncn2CC(O)CO)n(C)c1=O` (stereo not given), the Potency entry is “inactive”.
Take `CN(Cc1cc(Br)cc(Br)c1N)C1CCCCC1`: the Potency entry was “inactive”.
Take `COc1cc([C@@H]2c3cc4c(cc3[C@H](O)[C@H]3COC(=O)[C@H]23)OCO4)cc(OC)c1OC`: the Potency was 100 nM (active).
As for `O=C(O)c1cccnc1`, the Potency result was “inactive”.
In the case of `CCCc1cc(C(N)=S)ccn1` it was “inactive”; in that of `CC1=NN(c2ccccc2)C(=O)C1`, “inactive”; in that of `NNC(=O)c1ccncc1`, “inactive”.
In the case of `CNNCc1ccc(C(=O)NC(C)C)cc1` it was “inactive”; in that of `C[C@@H]1CN(c2c(F)c(N)c3c(=O)c(C(=O)O)cn(C4CC4)c3c2F)C[C@H](C)N1`, “inactive”; in that of `Cc1cccc(Nc2ccncc2S(=O)(=O)NC(=O)NC(C)C)c1`, “inactive”.
In the case of `O=C(O)CCn1c2c(c3ccccc31)C[C@H](NS(=O)(=O)c1ccc(F)cc1)CC2` it was “inactive”.
`CCN(C)C(=O)Oc1cccc([C@H](C)N(C)C)c1`: the Potency result was “inactive”.
For `NC(=O)c1cccnc1`, the Potency result was “inactive”.
Consider `CC(C(=O)O)c1ccc2c(c1)CC(=O)c1ccccc1S2` (stereo not given), for which the Potency entry was “inactive”.
On to `CCn1cc(C(=O)O)c(=O)c2cc(F)c(N3CCNCC3)cc21`, for which the Potency result was “inactive”.
To `CC(C)(C)NC(=O)[C@H]1CC[C@H]2[C@@H]3CC[C@H]4NC(=O)C=C[C@]4(C)[C@H]3CC[C@]12C` belongs “inactive”.
In the case of `CCOc1cc(N)c(Cl)cc1C(=O)NCC1CN(Cc2ccc(F)cc2)CCO1` (stereo not given) it was “inactive”; in that of `Cc1noc(NS(=O)(=O)c2ccc(N)cc2)c1C`, “inactive”.
With `COc1cc2ncnc(Nc3cccc(Cl)c3)c2cc1OC`, the Potency entry was “inactive”.
To `CCCCc1oc2ccc(NS(C)(=O)=O)cc2c1C(=O)c1ccc(OCCCN(CCCC)CCCC)cc1` belongs “inactive”.
To `NC(N)=NC(N)=NCCc1ccccc1` belongs “inactive”; to `CC(C)Cn1cnc2c(N)nc3ccccc3c21`, “inactive”.
In the case of `COc1ccc(C(=O)CC(=O)c2ccc(C(C)(C)C)cc2)cc1` it was “inactive”; in that of `CN(C)c1ccc(C(=C2C=CC(=[N+](C)C)C=C2)c2ccc(N(C)C)cc2)cc1`, 2000 nM (active).
For `CN(CCOc1ccc(CC2SC(=O)NC2=O)cc1)c1ccccn1` (stereo not given), the Potency entry was “inactive”.
In the case of `CC(=O)CC(c1ccccc1)c1c(O)c2ccccc2oc1=O` (stereo not given) it was “inactive”; in that of `CC(C)(C#N)c1cc(Cn2cncn2)cc(C(C)(C)C#N)c1`, “inactive”; in that of `CNS(=O)(=O)CCc1ccc2[nH]cc(C3CCN(C)CC3)c2c1`, “inactive”.
To `COc1cccc(N(C)C(=S)Oc2ccc3c(c2)CCCC3)n1` belongs “inactive”; to `CCOC(=O)c1ccc(OC(=O)CCCCCN=C(N)N)cc1`, “inactive”.
To `CCN[C@H]1C[C@H](C)S(=O)(=O)c2sc(S(N)(=O)=O)cc21` belongs “inactive”.
As to `COc1cc(NS(=O)(=O)c2ccc(N)cc2)nc(OC)n1`, the Potency entry is “inactive”.
In the case of `NCCCC(O)(P(=O)(O)O)P(=O)(O)O` it was “inactive”.
Regarding `COCCCOc1cc(C[C@@H](C[C@H](N)[C@@H](O)C[C@H](C(=O)NCC(C)(C)C(N)=O)C(C)C)C(C)C)ccc1OC`, the Potency entry was “inactive”.
To `CC1(C)[C@H](C(=O)O)N2C(=O)C[C@H]2S1(=O)=O` belongs “inactive”.
Turning to `O=C(N[C@H](CO)[C@H](O)c1ccc([N+](=O)[O-])cc1)C(Cl)Cl`, the Potency result was “inactive”.
In the case of `O[C@@H](CNC[C@H](O)[C@H]1CCc2cc(F)ccc2O1)[C@@H]1CCc2cc(F)ccc2O1` it was “inactive”; in that of `COc1ncnc(NS(=O)(=O)c2ccc(N)cc2)c1OC`, “inactive”; in that of `COc1ccc(-c2ccc3cc(C(=O)O)ccc3c2)cc1C12CC3CC(CC(C3)C1)C2`, “inactive”.
In the case of `NS(=O)(=O)c1cc2c(cc1Cl)NC(C(Cl)Cl)NS2(=O)=O` (stereo not given) it was “inactive”.

Source of the values: PubChem BioAssay (NCATS).
